Assay outcomes (PubChem BioAssay)
HSP90 refold inh – blocks HSP90-mediated luciferase refolding in reticulocyte lysate; Rabbit reticulocyte lysate, luciferase refolding luminescence, 3 h; inhibition, % at 5.6 µM; 290,000 compounds, 0.91% hits; AID 1789;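 active = inhibition above the screen-wide mean plus 3 SD, computed separately per campaign, cut at about 16% in these data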;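 also: 0% = DMSO wells and 100% = 60 µM geldanamycin wells; inhibitors lower the luminescence because luciferase stays unfolded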
SENP7 block – SENP7 protease inhibition; inhibition, % at 5 µM; recombinant SENP7, Z-RLRGG-aminoluciferin luminescence, 40 min; 330,000 compounds, 1.5% hits; Q9BQF6;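 active = inhibition above about 50% at the single test dose, limit read from the data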;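 also: plate controls were DMSO with enzyme for no effect and no enzyme buffer wells for full effect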
Platelet DG rel – modulates dense granule release in human platelets | AID 1663 | inhibition, %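 (compounds screened at 7.5 µM in platelet-rich plasma)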 | human platelet-rich plasma, SFLLRN dense granule ATP release, luminescence | 300,000 compounds, 0.22% hits;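 active = mean replicate score, as percent of positive control, at or above 50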
SENP8 block-1 – SENP8 protease inhibition. Q96LD8. purified SENP8, Z-RLRGG-aminoluciferin cleavage, luminescence. inhibition, % at 10 µM. 330,000 compounds, 1.2% hits. AID 2540; in the data active = inhibition above about 50%
Target sequence (Q96LD8 whole entry, looked up): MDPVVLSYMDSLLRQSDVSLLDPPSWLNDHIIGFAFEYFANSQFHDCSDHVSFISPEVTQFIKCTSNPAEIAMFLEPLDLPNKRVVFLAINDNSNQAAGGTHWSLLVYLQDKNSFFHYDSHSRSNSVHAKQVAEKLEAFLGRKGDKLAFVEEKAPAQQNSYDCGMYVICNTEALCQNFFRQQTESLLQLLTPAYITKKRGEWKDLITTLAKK
SENP6 block – SENP6 protease inhibition; Q9GZR1; Recombinant SENP6 catalytic domain, aminoluciferin luminescence; inhibition, % at 10 µM; 330,000 compounds, 1.8% hits; AID 2599;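 active = inhibition above about 50% at the single tested dose, limit read from the data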;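 also: plate controls were DMSO wells with enzyme for no effect and DMSO wells lacking enzyme for full effect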
Target sequence (Q9GZR1 628-1112 limits assumed): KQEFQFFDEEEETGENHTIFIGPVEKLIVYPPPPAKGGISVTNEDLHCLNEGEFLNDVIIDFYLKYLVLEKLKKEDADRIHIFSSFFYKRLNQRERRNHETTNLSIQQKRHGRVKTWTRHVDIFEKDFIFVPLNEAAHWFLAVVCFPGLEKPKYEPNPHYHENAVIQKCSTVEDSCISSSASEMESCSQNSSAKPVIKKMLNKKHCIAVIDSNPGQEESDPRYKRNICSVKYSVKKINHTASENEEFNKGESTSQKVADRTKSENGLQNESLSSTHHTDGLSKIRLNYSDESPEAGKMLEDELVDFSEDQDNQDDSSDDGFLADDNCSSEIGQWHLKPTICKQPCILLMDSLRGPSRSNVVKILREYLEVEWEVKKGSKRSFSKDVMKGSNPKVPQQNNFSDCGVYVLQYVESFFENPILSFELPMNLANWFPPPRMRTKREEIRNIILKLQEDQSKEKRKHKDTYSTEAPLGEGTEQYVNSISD
SENP8 block-2 – inhibitors of human SENP8 protease | Q96LD8 | recombinant SENP8, Nedd8 substrate fluorescence | inhibition, % at 20 µM | 360,000 compounds, 0.64% hits; in the data active = inhibition mostly above about 40%, no sharp cut-off; inactive = mostly below about 27%
The depositor's hits bear a star; i = inactive; . = no result given. Only some compounds are listed: those with a hit (about 2.8% of all), similar ones and a draw of the others.

SMILES | HSP90 refold inh | SENP7 block | Platelet DG rel | SENP8 block-1 | SENP6 block | SENP8 block-2
Cc1c(NS(=O)(=O)c2cccc(C(=O)Nc3cccc(F)c3)c2)c(=O)n(-c2ccccc2)n1C | . | -13.3 | . | -13.7 | -21.2 | 4.6
COc1cccc(CNC(=O)c2cc(S(=O)(=O)N3CCCC3)cn2C)c1 | 1.2 | -8.7 | 57.2* | -11.7 | -18.6 | 1.7
Cn1ccc(C(=O)Nc2ccc3c(c2)OCCO3)n1 | 12.3 | 49.4 | 26.2 | 24.4 | 44.5 | 1.0
Cc1nn(-c2ccccn2)c2c1C(=O)C(Br)CC2 (stereo unspecified) | -6.2 | . | . | . | . | 66.2*
COC1=C(Br)C(=O)c2ncccc2C1=O | . | . | . | . | . | 104.7*
O=C(CNC(=O)c1cc(-c2ccccc2)nn1-c1ccccc1)Nc1ccccc1Br | . | . | . | . | . | 4.0
O=C(c1ccccc1)n1ccc(-c2cnc(-c3ccccc3)s2)n1 | 11.8 | 90.1* | 11.6 | 67.5* | 56.6* | i
O=C(NCCSc1c[nH]c2ccccc12)c1ccco1 | -2.5 | -3.2 | 7.0 | 3.4 | 14.9 | 8.5
COc1cc(NC(=O)C[n+]2ccc(C(=O)c3ccccc3)cc2)cc(OC)c1 | . | -7.8 | . | -11.1 | -4.4 | 17.3
O=C([O-])c1cc(-c2ccccc2)cc(-c2ccccc2)[n+]1Cc1ccccc1 | . | -5.2 | -0.3 | 1.7 | -11.0 | .
CC(=O)c1cccc(N/C=C\C(=O)c2ccc(C)cc2)c1 | 2.0 | . | -0.9 | . | . | -236.0
O=C1c2ccccc2C(=O)C1(O)O | . | 43.9 | . | 62.1* | 57.0* | .
CCN(CC)c1ccc(/C=c2\sc3nnc(-c4ccccc4Cl)n3c2=O)cc1 | 0.7 | 3.5 | 8.6 | 6.7 | 2.0 | 61.3*
COC(=O)C1=C(C(=O)OC)SC(=C2C(=S)C(C)(C)N(C(=O)C(C)C)c3ccccc32)S1 | 1.4 | 8.1 | -10.1 | 1.1 | 2.4 | 46.3*
CCC1CCCCN1CCCNC(=O)CSc1nc2nc(C)c(Cc3ccc(C)cc3)c(C)n2n1 (stereo unspecified) | 1.5 | 6.9 | 3.5 | 1.7 | 0.7 | 12.9
N/C(=N\OC(=O)CCCc1ccccc1)c1ccccc1 | -3.5 | 1.7 | 0.2 | 6.8 | 31.0 | 3.6
O=C(NCc1ccccn1)C1CCCN(S(=O)(=O)c2cc(Cl)ccc2Cl)C1 (stereo unspecified) | . | . | . | . | . | 43.0*
Cc1ccc(Cc2nc(-c3ccccn3)no2)cc1 | 4.6 | 13.7 | 4.0 | -4.6 | 5.9 | 4.0
O=C1c2cccnc2-c2ncccc21 | 7.6 | 1.7 | -2.4 | -7.1 | 8.7 | 39.6
O=C(O/N=C/c1ccc2c(c1)OCO2)c1ccccc1Cl | 1.4 | 79.9* | 7.6 | 84.2* | 85.8* | .
O=S(=O)(NCc1ccncc1)c1ccc(F)c(F)c1 | . | . | . | . | . | 10.6
CCO[C@@H]1OC(C(=O)NCc2nc3ccccc3[nH]2)=C[C@H](c2cn(C(C)=O)c3ccccc23)[C@H]1CCCO | 16.1* | -8.4 | 16.1 | 2.0 | -9.6 | -20.3
Cc1c(Cc2ccccc2)c(=O)oc2c(C)c(OCC(=O)NCC3CCC(C(=O)O)CC3)ccc12 (stereo unspecified) | -3.9 | 11.4 | 2.5 | -4.9 | -10.6 | -145.2
O=C(COC(=O)/C=C/c1cn(-c2ccccc2)nc1-c1ccc2c(c1)OCCO2)NC1CCS(=O)(=O)C1 (stereo unspecified) | 7.8 | -2.9 | 52.5* | -8.6 | -31.1 | -410.2
Cc1ccc(NC(=O)Nc2cccc(Cl)c2)c(C(=O)O)c1 | -0.7 | 69.1* | 6.9 | 72.8* | 45.1 | -366.8
SMILES | HSP90 refold inh | SENP7 block | Platelet DG rel | SENP8 block-1 | SENP6 block | SENP8 block-2
CCN(CC)CCN(C(=O)c1ccc(C(=O)c2ccccc2)cc1)c1nc2cc3c(cc2s1)OCO3 | 4.3 | 2.8 | -9.4 | 1.5 | -2.8 | 21.5
Oc1c(N=Nc2ccccn2)ccc2ccccc12 | 9.3 | 42.7 | 41.6 | 96.1* | 93.8* | 20.6
COC(=O)c1cc(S(=O)(=O)NC2CCCCC2)cn1C | -4.0 | 2.1 | 2.3 | 0.0 | 19.6 | 7.2
O=C(Oc1ccc(-c2ccccc2)cc1)c1ccco1 | . | . | . | . | . | 20.0
COc1ccc(C(=O)Nn2c(C)nc3ccccc3c2=O)cc1 | 6.5 | -4.8 | -8.2 | 4.4 | -5.8 | 5.3
COc1ccc(C2=NS(=O)(=O)N(C)C(C(=O)N3CCCCC3C)=C2)cc1 (stereo unspecified) | 3.9 | 16.3 | -1.5 | -15.7 | -10.0 | -244.7
COc1ccc([N+](=O)[O-])cc1C(=O)C(=O)c1ccccc1 | -0.1 | -14.6 | -2.2 | -11.8 | -11.4 | 43.7*
Oc1ccc(C2Nc3cccc4cccc(c34)N2)c(O)c1 | -1.1 | 3.1 | -40.2 | -4.6 | 4.7 | 44.8*
CCOC(=O)c1sc(N2N=C(C)C(N=Nc3cccc(C)c3)C2=O)nc1C (stereo unspecified) | 0.9 | 3.2 | 1.5 | -0.5 | -6.2 | 17.2
O=C1C=C(c2ccc(C(=O)O)cc2)C[C@@H](c2ccc3c(c2)OCO3)C1 | . | -2.8 | . | -7.3 | 0.1 | 21.0
COc1ccc(N=Cc2c(O)c3ccccc3n2C(C)=O)cc1 | 4.2 | 2.2 | 10.2 | 5.2 | 33.1 | -91.4
CN(Cc1ccccc1)C(=O)C1CCN(S(=O)(=O)c2cccc3nonc23)CC1 | -1.2 | 6.4 | -16.3 | 0.7 | -20.2 | -0.6
CCn1c(Cc2cccn2C)nnc1SCC(=O)c1ccc(C)cc1 | -1.5 | 5.1 | 58.4* | -0.9 | -20.6 | 8.4
Cc1cc(-c2csc(NC(=O)c3ccc(=O)n(C)n3)n2)c(C)n1CC1CCCO1 (stereo unspecified) | -1.2 | -1.2 | 0.2 | -8.0 | 1.4 | 42.9*
CS(=O)(=O)c1ccc2nc(NC(=O)c3cc([N+](=O)[O-])cc([N+](=O)[O-])c3)sc2c1 | 3.0 | 3.0 | 9.7 | 26.0 | 17.3 | 8.2
O=C(COC(=O)C1CCCCC1)Nc1cccc(Br)c1 | . | -11.4 | . | -13.3 | -18.7 | 4.2
O=C(Nc1cccc([N+](=O)[O-])c1)c1ccc(-c2ccccc2)cc1 | -4.2 | -13.4 | -4.5 | -1.2 | -6.0 | 13.5
CC(C)(C)NC(=O)NC(=O)Cn1ccsc1=N | 0.7 | 2.6 | 11.5 | -3.2 | -14.7 | 10.4
O=C(c1ccc(Br)o1)N1CCc2ccccc21 | -2.4 | 95.1* | 14.3 | 92.9* | 94.3* | .
O=C(NCCSc1c[nH]c2ccccc12)c1c(F)cccc1F | 4.9 | 4.8 | 74.5* | -1.4 | 3.7 | 5.9
COc1cc(OC)c(NC(=O)c2cc(S(=O)(=O)N3CCOCC3)cn2C)cc1Cl | 2.1 | -9.2 | 69.2* | -12.1 | -12.5 | 5.3
COc1ccc(Nc2cccc(Cl)c2)c(C(=O)O)c1 | 2.8 | 7.4 | 2.6 | 29.1 | 34.8 | -20.5
Cc1ccc(-n2nc3ccc(N)cc3n2)cc1 | -1.1 | 34.0 | 5.6 | 80.3* | 88.7* | -495.6
c1ccc(-c2ncc(CSc3nncn3-c3ccccc3)s2)cc1 | -7.4 | 5.9 | -3.8 | 1.9 | 6.5 | 9.5
Cc1ccccc1OCC(=O)NCCCNC(=O)c1cccnc1 | 0.2 | -7.8 | 1.7 | -11.2 | -8.4 | 0.6
COc1cccc(/C=N/Nc2ccc([N+](=O)[O-])cn2)c1O | 11.4 | 97.8* | 12.7 | 83.5* | 90.5* | -27.7
CCn1nc(C(=O)OCC(=O)c2cc(C)n(Cc3cccs3)c2C)c2ccccc2c1=O | 33.2* | -4.6 | -2.8 | -7.5 | -9.5 | 24.4
Nc1nc2c(s1)CCc1c-2cnn1-c1ccccc1 | -3.7 | 35.5 | 6.8 | 42.9 | 61.7* | -493.2
